Experimental data as given in PubChem BioAssay AID588692 (Broad Institute, 2011).
Several values for one entry are separate records, joined by “and”; a condition that tells them apart may be missing. Equal entries are not always repeated. The whole screen tested about 360,000 compounds, of which about 830 (0.23%) were called active.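 How the source made its calls: active means mean luciferase reporter signal, scaled so untreated is 0 and the glycosylation-blocking control 100, at or above a set limit in every replicate; inconclusive means mean reaches the limit but not every replicate does; inactive means mean below the limit.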 For the sample, actives were picked, then their nearest neighbours and some compounds at random.

Assay: increase of ERlucT glycosylation luciferase signal, primary screen, N-linked glycosylation inhibitor project, D54 ERlucT cells, luminescence, set 2 (AID 588692);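 further: luciferase carries N-glycosylation sites so blocking glycosylation raises the light; 0% = median of neutral control wells and 100% = median of 100 nM tunicamycin wells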
Details: 24 h, at 12.5 µM, hits give high values, percent of 100 nM tunicamycin response

Structure (SMILES)	reporter increase
O=C1[C@H]2[C@@H](c3ccc(Cl)cc3)N3C(=O)N(c4cccc(F)c4)C(=O)[C@@]3(Cc3ccccc3)[C@H]2C(=O)N1C1CCCCC1	-1.72% (inactive)
Cc1cccc(C(=O)NCc2nnc(SC(C)C(=O)Nc3nnc(C)s3)n2C)c1 (centres undefined)	-0.286% (inactive)
O=C(Cc1ccc([N+](=O)[O-])cc1)NCCc1ccc2c(c1)OCO2	-0.789% (inactive)
CN(CCOc1ccc(CC2SC(=O)NC2=O)cc1)c1ccccn1 (centres undefined)	4.03% (inactive) and 1.28% (inactive)
CC1CCCC(NC(=O)c2cc(-c3ccncc3)nc3ccccc23)C1C (centres undefined)	0.382% (inactive)
COc1ccc(CNC(=O)C[C@H]2C[C@H](C(=O)N3CCOCC3)[C@@]3(C)c4[nH]c5cc(CCC(=O)N(C)C)ccc5c4CCN3C2=O)cc1OC	1.84% (inactive)
O=C(O)CSCC(=O)Nc1ccc(C(F)(F)F)cc1	1.33% (inactive)
CCOC(=O)c1cc2cc(-c3c(C(=O)OCC)oc4cc(O)cc(O)c4c3=O)ccc2o1	-0.142% (inactive)
COc1ccc(-c2ccc(CN3C(CC(C)C)C(=O)N(Cc4cn(CC5CCCCC5)nn4)CCS3(=O)=O)cc2)cn1 (centres undefined)	4.1% (inactive)
CCN1C(=O)CS/C1=N\c1nccs1	0.352% (inactive)
Cn1c(=O)[nH]c2c(c(C(=O)O)nn2C)c1=O	-0.816% (inactive)
O=C(Nc1ccc(Cl)cc1)C1Cc2c(-c3ccc4c(c3)OCO4)ccnc2O1 (centres undefined)	1.69% (inactive)
O=C1[C@H]2[C@@H](c3ccc(F)cc3)N3C(=O)N(c4ccc(C(F)(F)F)cc4)C(=O)[C@@]3(Cc3ccccc3)[C@H]2C(=O)N1C1CCCCC1	-7.93% (inactive)
COc1ccc(-c2c(C#N)cnc(C)c2C)c(O)c1OC	1.16% (inactive)
COc1cc(C(=S)N2CCOCC2)cc(OC)c1OC(=O)c1cc([N+](=O)[O-])c(C)c([N+](=O)[O-])c1	1.27% (inactive)
Cn1cnnc1SCc1nnc(-c2ccccc2Br)o1	2.03% (inactive)
COc1ccc(N2CCN(S(=O)(=O)c3cc4c5c(c3)C(C)C(=O)N5CCC4)CC2)cc1 (centres undefined)	-1.71% (inactive)
Cc1[nH]nc(-c2ccc(OCc3cnn(-c4ccccc4)c3)cc2O)c1Oc1ccc(Cl)cc1	-4.08% (inactive)
OC[C@@H]1CN(Cc2ccc3c(c2)OCO3)C[C@H](n2cnc3c(NCc4ccco4)ncnc32)O1	-0.219% (inactive)
O=C(NCCCn1ccnc1)c1cc(-c2ccccc2)on1	86.5% (active)
CN(CC1CCCO1)S(=O)(=O)c1ccc(C(=O)Nc2ccc([N+](=O)[O-])cc2)cc1 (centres undefined)	-5.35% (inactive)
CCc1c(C)n([O-])c2c([n+]1=O)CCCCC2	2% (inactive)

Structure (SMILES)	reporter increase
Cn1cnc2c1c(=O)n(Cc1ccccc1C#N)c(=O)n2C	1.69% (inactive)
c1ccc2cc3c(NCCN4CCOCC4)ccnc3cc2c1	102% (active)
COc1ccccc1-c1nnc2n1N=C(c1ccc(OC(F)F)c(OCC3CC3)c1)CS2	5.65% (inactive)
CS(=O)(=O)N(CC(O)Cn1c2ccccc2c2ccccc21)c1cccc2ccccc12 (centres undefined)	-2.21% (inactive)
O=C1c2cccc3c([N+](=O)[O-])ccc(c23)C(=O)N1CC1CCCO1 (centres undefined)	29.4% (active)
Cc1ccc(NNC(=O)c2cccs2)cc1Cl	1.56% (inactive)
COc1ccc(-c2coc3c(C(=O)NC(C)C)cccc23)c(C)c1	-2.53% (inactive)
COC(=O)c1ccc(COC(=O)C2CCN(S(=O)(=O)c3c(Cl)cccc3Cl)CC2)o1	0.74% (inactive)
C/C(=N\NC(=O)OC(C)(C)C)c1ccc[nH]1	-4.4% (inactive)
O=C(CCl)Nc1ccc(Sc2ccc(NC(=O)CCl)cc2)cc1	41% (active)
CCOCCCNC(=S)N1CCC(NC(=O)C2CCCCC2)CC1	-1.17% (inactive)
Cc1ccc(C)c(NC(=O)CCC(=O)N/N=C2/CC(=O)CC(C)(C)C2)c1	0.203% (inactive)
CN(NC(=O)C1CC(=O)N(c2ccccc2)C1)C1=NS(=O)(=O)c2ccccc21 (centres undefined)	1.73% (inactive)
Cc1ccc(S(=O)(=O)NN=C2CC(C)(C)CC(=O)C2(C)C)cc1	-0.913% (inactive)
CC(=O)NC(c1ccccc1)c1nc(-c2ccccc2C)cs1 (centres undefined)	11.9% (inactive)
CCCNC(=O)C1(C)CCN(Cc2ccc(Cl)c(Cl)c2)C1 (centres undefined)	0.635% (inactive)
CN(C)S(=O)(=O)c1ccc(N2CCCC2)c(C(=O)NCc2ccccc2)c1	-1.02% (inactive)
CN(C)c1ccc(/C=C/C(=O)c2ccc(C(C)(C)C)cc2)cc1[N+](=O)[O-]	32.9% (active)
CCCNC(=O)C1(C)CCCN(C(=O)c2oc3ccccc3c2C)C1 (centres undefined)	-0.622% (inactive)
CC(CNS(=O)(=O)c1ccc(Br)cc1)CN(C)C (centres undefined)	0.673% (inactive)
CNC(=O)c1cccc2nc3ccccc3nc12	39.1% (active)
Cn1c(=O)n(C)c2cc(NS(=O)(=O)c3ccc(F)cc3)ccc21	27.7% (active)
